EPAC2 antag: Validation qHTS for antagonist of cAMP-regulated guanine nucleotide exchange factor 4 (EPAC2); Rap guanine nucleotide exchange factor 4 (Homo sapiens), Q8WZA2; EPAC2 Rap1B BODIPY-GDP exchange, fluorescence; Potency, µM (titrated, usually from 112 µM), usual class: inhibitors; actives 1.7% (n = 16,000); AID 1645886, 2021; also: nearly all actives have a fitted effect of over 40% in size
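Fluorescent exchange read-out: 100 nM EPAC2 with 250 nM RAP1B–BODIPY-GDP and 50 uM GDP; BODIPY-GDP release lowers fluorescence. Read at 480/540 nm every 5 min for 30 min at room temperature; normalized to 6.5 mM cAMP.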
EPAC1 agonist: Validation qHTS for agonist of cAMP-regulated guanine nucleotide exchange factor 3 (EPAC1). Potency, µM, usual class: activators. Rap guanine nucleotide exchange factor 3 (Homo sapiens), O95398. EPAC1 Rap1b BODIPY-GDP exchange, fluorescence. actives 1% (n = 16,000); also: nearly all actives have a fitted effect of over 70% in size
Numbers stand for hits; n = inactive; u = inconclusive; ! = repeats disagree. Compounds with a hit are over-represented: about 2.9% of the library has one in this group of screens. Calls follow the shape of the dose curve; as a rule, active = well fitted curve in the direction sought with a large enough effect; inconclusive = small, poorly fitted or top-dose-only effect, or another doubt; inactive = no such curve, though single readings can be large; an effect the other way counts as inactive or inconclusive.

SMILES	EPAC2 antag	EPAC1 agonist
COc1ncc2nc(-c3cccs3)c(=O)n(Cc3cccs3)c2n1	n	u
Cn1cc(-c2nc3cnc(N4CCOCC4)nc3n(CCC#N)c2=O)c2ccccc21	n	112µM
COc1ccc2[nH]cc(CCNc3nc(-c4cccc(C#N)c4)nc4ccccc34)c2c1	n	112µM
COc1cc(=O)n2c(c1C(=O)N1CCc3ccccc3C1)CCN(Cc1ccc(CO)o1)CC2	n	n
CC(=O)c1ccc(-c2ccc3c4c(ccc3c2)OC(CNC(=O)[C@@H]2CCCN2C(C)=O)C4)s1 (stereo not given in full)	u	n
COC(=O)C1=C(C)NC(C)=C(C(=O)OCC(C)C)C1c1ccccc1[N+](=O)[O-] (stereo not given)	u	n
CC(C)C[C@@H](COc1ccccc1)N1CCN(CCc2ccccc2)CCC1=O	32µM	n
Cc1cccc2c(Nc3ccc4c(c3)OCO4)nc(CN3CCC(N4CCCCC4)CC3)nc12	n	n
COc1ccc2c(c1)-c1nc(-n3ncc(C(=O)N(C)CCO)c3C3CC3)ncc1CC2	u	n
CCCc1nc(C(C)(C)O)c(C(=O)OCc2oc(=O)oc2C)n1Cc1ccc(-c2ccccc2-c2nn[nH]n2)cc1	n	n
COc1ccc(-n2c(=O)c(-c3cccs3)nc3cnc(Nc4ccccc4)nc32)cc1	n	u
COc1ccc(-c2nc3cnc(Nc4ccccc4)nc3n(Cc3cccs3)c2=O)cc1	n	n
CCC1(C2CCN(C(=O)c3ccc4ccccc4c3)CC2)NC(=O)N(CCc2scnc2C)C1=O (stereo not given)	n	n
COc1ccccc1CNC(=O)c1cnn(-c2nccc(-c3cccs3)n2)c1C	n	n
COc1ccc(CCNC(=O)c2cnn(-c3nccc(-c4cccs4)n3)c2C)cc1OC	n	n
O=c1c(-c2cc(F)cc(F)c2)nc2cnc(N3CCNCC3)nc2n1Cc1ccc(F)cc1	50µM	u
O=c1cnc2cnc(Oc3ccccc3)nc2n1Cc1cccs1	13µM	n
COC(=O)c1ccccc1-c1cc(C)cc2c1OC(CNC(=O)C1CCCO1)C2 (stereo not given)	u	n
CC(C)c1c(O)ccc2c1CCC1[C@@](C)(CO)CCC[C@@]21C (stereo not given in full)	n	n
CCOc1nc2cccc(C(=O)OC(C)OC(=O)OC3CCCCC3)c2n1Cc1ccc(-c2ccccc2-c2nn[nH]n2)cc1 (stereo not given)	56µM	u
Cc1cc(C)n(-c2cccc(C(=O)NCC3Cc4cccc(-c5cccnc5)c4O3)c2)n1 (stereo not given)	n	n
CC1(C)[C@H]2CC[C@]1(C)[C@H](O)C2	n	n
O=c1c(-c2ccc(F)cc2)nc2cnc(Nc3ccccc3)nc2n1Cc1cccs1	u	100µM
C=CC(C)(C)c1[nH]c2ccccc2c1C1=C(O)C(=O)C(c2c[nH]c3c(CC=C(C)C)cccc23)=C(O)C1=O	45µM	n
COc1ccccc1CN1CCOc2ccc(C(C)(O)COc3ccccc3)cc2C1 (stereo not given)	n	n
SMILES	EPAC2 antag	EPAC1 agonist
COc1ccccc1-c1ccnc(-n2ncc(C(=O)NC(c3cccnc3)C(F)(F)F)c2C)n1 (stereo not given)	n	n
COc1cc(CN2CCC3(CCC(CNC(=O)c4ccccc4)O3)CC2)cc(OC)c1 (stereo not given)	n	n
CCCN1CCC(=O)N([C@H](COc2ccccc2)CC(C)C)CC1	n	n
NCCCC[C@H](NC(=O)[C@@H]1CCCN1C(=O)[C@@H]1CSSC[C@H](NC(=O)CNC(=O)CNC(=O)CN)C(=O)N[C@@H](Cc2ccc(O)cc2)C(=O)N[C@@H](Cc2ccccc2)C(=O)N[C@@H](CCC(N)=O)C(=O)N[C@@H](CC(N)=O)C(=O)N1)C(=O)NCC(N)=O	n	n
Cc1c(C(=O)NCC(C)C)sc2ncnc(NCC3CCCO3)c12 (stereo not given)	n	n
Cc1cccc(C)c1NC(=O)C(C)N (stereo not given)	n	89µM!
CCN(CC)c1ccccc1/C=C/[n+]1ccc(CCCCI)c2ccccc21	56µM	n
Cc1c(C(=O)NCc2ccc(F)cc2)sc2ncnc(NCC3CCCO3)c12 (stereo not given)	n	n
COc1ccccc1-c1ccc2ncnc(N(C)Cc3ccco3)c2c1	50µM	u
CC1=C(CC(=O)O)c2cc(F)ccc2/C1=C\c1ccc(S(C)(=O)=O)cc1	n	n
O=S1(=O)CCO[C@H]2Cc3ccccc3[C@H]2N1Cc1cccc(C(F)(F)F)c1	28µM	n
COc1ccc(OC)c(/C=C/c2nc3ccccc3nc2C)c1	u	100µM
Clc1cccc(C(c2ccc3nc[nH]c3c2)n2ccnc2)c1 (stereo not given)	n	n
COc1ccc(CNc2ccnc(-c3cccc(C#N)c3)n2)c(OC)c1	n	112µM
CCCCCCCC(=O)CC[C@@H]1[C@@H](C/C=C\CCCC(=O)OC(C)C)[C@@H](O)C[C@H]1O	u	n
COc1ccccc1CNc1ccnc(-c2ccc3c(c2)OCO3)n1	u	100µM
S=C(S)OC1CC2CC1C1CCCC21 (stereo not given)	n	n
CCCCC(=O)O[C@H]1CC[C@H]2[C@@H]3CCc4cc(O)ccc4[C@H]3CC[C@]12C	50µM	n
O=S(=O)(O)c1cc(O)c2c(N=Nc3ccc(Nc4ccccc4)c4c(S(=O)(=O)O)cccc34)cc(S(=O)(=O)O)cc2c1	u	n
CSc1nccc(-c2cc(Cl)c3c(c2)CC(CNC(=O)c2nonc2C)O3)n1 (stereo not given)	n	n
COC(=O)C1=C(C)NC(C)=C([N+](=O)[O-])C1c1ccccc1C(F)(F)F (stereo not given)	40µM!	n
COC(=O)C1=C(C)NC(C)=C(C(=O)OC(C)C)C1c1cccc2nonc12 (stereo not given)	50µM!	n
COc1cc(-c2c(-c3ccc4c(c3)OCO4)noc2-c2ccsc2)ccc1F	u	n
O=c1c(-c2ccccc2)nc2cnc(N3CCNCC3)nc2n1Cc1ccc(F)cc1	n	n
CN(C)c1ccc(/C=C/N2C=CCc3c2ccc2ccccc32)cc1	u	n
SMILES	EPAC2 antag	EPAC1 agonist
Cc1cnc(-n2ncc(C(=O)NCc3ccncc3)c2C(C)C)nc1-c1ccc(F)cc1	n	n
Cc1c(C(=O)N2CC[C@@H]3CCCC[C@H]3C2)sc2ncnc(NCCc3ccccn3)c12	u	n
COCC(=O)Nc1cc(C(=O)NC2CCCc3ccccc32)c2c(c1)nc(-c1ccncc1)n2C (stereo not given)	n	n
O=S1(=O)CCO[C@H]2Cc3ccccc3[C@H]2N1Cc1cccc(F)c1	u	n
CCNc1ncc2nc(-c3cccs3)c(=O)n(C[C@H]3CCCO3)c2n1	n	n
COc1ccc(C(=O)N2CCC[C@@]3(CCN(Cc4ccncc4)C3)C2)cc1	n	n
C=C1C[C@]23C[C@@]1(O)CC[C@H]2[C@@]12C=C[C@H](O)[C@@](C)(C(=O)O1)[C@H]2[C@@H]3C(=O)O	n	45µM
CC(=O)N1CCC2(CC1)CCN(C(c1ccccc1)c1ccccc1)CC2	n	n
COc1ccc(CN2CCOc3c(O)cc(-c4cc(C)c5ccc(F)cc5n4)cc3C2)c(O)c1	u	n
Cn1cc(CN2CCOc3ccc(C(O)C4CCCCC4)cc3C2)cn1 (stereo not given)	u	n
COc1ccc(Oc2ncc3nc(C)c(=O)n(Cc4cccs4)c3n2)cc1	u	112µM
CS(=O)(=O)c1ccc(-c2cc(Br)sc2-c2ccc(F)cc2)cc1	40µM	n

High-throughput results deposited in PubChem BioAssay by National Center for Advancing Translational Sciences (NCATS).
